# Experimental data: PubChem BioAssay
# Values joined by “and” are separate entries in the source; they are usually repeats but may differ in a detail not shown here. Equal values may be shown once.
# Columns and labels:
# [1] = tested on: Human papillomavirus type 1a protein E7 (residues 44-93); experiment: small molecules binding HPV E7 44-93 – biochemical, small-molecule microarray, residues 44-93, 635 nm fluorescence, primary screen (AID 1108); details: fluorescence 635 nm, higher = more signal;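 note: E7 fragment applied at 1 µg/mL in TBST for 1 h at 4 C; score combines spot fluorescence with its signal to noise ratio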
# [2] = hepatitis C replication reporter changes, two-sided – Huh7 cells, luciferase reporter, HCV replication inhibitor project, primary screen (AID 1109); details: Huh7 HCV replicon luciferase reporter, 48 h; higher = more signal;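 note: huh7 hepatoma cells harbouring a luciferase neomycin HCV replicon reporter; luciferase luminescence as measure of HCV replicon replication; test concentration not given here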
# [3] = molecular target: Left-right determination factor 2 (Homo sapiens) (UniProt O00292); experiment: small molecules binding LEFTY2 protein – biochemical, small-molecule microarray, 635 nm fluorescence scan, primary screen (AID 1110); details: higher = more signal
# Left-right determination factor 2 (Homo sapiens), sequence (O00292 whole entry, looked up): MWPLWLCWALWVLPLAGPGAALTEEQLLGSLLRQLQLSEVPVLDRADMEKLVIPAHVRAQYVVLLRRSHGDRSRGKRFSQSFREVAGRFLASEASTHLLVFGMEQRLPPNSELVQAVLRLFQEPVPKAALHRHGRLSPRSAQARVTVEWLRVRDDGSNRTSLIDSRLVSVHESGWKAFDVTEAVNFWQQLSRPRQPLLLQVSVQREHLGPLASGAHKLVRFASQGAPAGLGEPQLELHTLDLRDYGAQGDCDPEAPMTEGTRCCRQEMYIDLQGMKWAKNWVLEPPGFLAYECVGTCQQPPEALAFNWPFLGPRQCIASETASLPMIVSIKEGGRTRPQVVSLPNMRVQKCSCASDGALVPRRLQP
# [4] = molecular target: Calmodulin-1 (Homo sapiens) (UniProt P0DP23); experiment: small molecules binding calmodulin-1 with EGTA – biochemical, small-molecule microarray, Cy5-labelled CALM1, profiling panel (AID 1111); details: Cy5-CALM1 binding fluorescence, higher = more signal;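 note: labelled calmodulin applied in Tris saline Tween buffer holding calcium plus EGTA and DTT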
# [5] = molecular target: Calmodulin-1 (Homo sapiens) (UniProt P0DP23); experiment: small molecules binding Ca-loaded calmodulin-1 – biochemical, small-molecule microarray, Cy5-labelled CALM1, plus calcium, artefact control for SMM control-protein annotation, profiling panel (AID 1112); details: Cy5-CALM1 binding fluorescence, higher = more signal;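 note: score merges spot fluorescence with signal to noise from triplicate slides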
# [6] = probe aWnt5a binding to arrayed compounds – biochemical, biotinylated probe, 635/667 nm fluorescence, primary screen (AID 1113); details: small-molecule microarray, higher = more signal;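 note: score merges 667 nm fluorescence intensity with signal-to-noise per printed feature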
# [7] = probe aShh binding to arrayed compounds – biochemical, biotinylated probe, 635/667 nm fluorescence, primary screen (AID 1114); details: small-molecule microarray, higher = more signal;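 note: probe is biotin-labelled aShh protein from a stem cell growth factor screen; measures binding of labelled protein to compounds printed on the slide; score merges feature fluorescence at 667 nm with signal-to-noise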
# [8] = probe aNog binding to arrayed compounds – biochemical, biotinylated probe, 635/667 nm fluorescence, primary screen (AID 1115); details: small-molecule microarray, higher = more signal;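 note: probe is biotinylated aNog protein used at 0.15 µg/mL for 1 h at 4 C; z-score combines 667 nm fluorescence of each spot with its signal to noise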
# [9] = molecular target: Torsin-1A-interacting protein 1 (Homo sapiens) (UniProt Q5JTV8); experiment: compound microarray binding of lysate hLAP1 – cell lysate, small-molecule microarray, COS7 lysate, 635/667 nm fluorescence, primary screen (AID 1116); details: 635 nm fluorescence, higher = more signal
# Torsin-1A-interacting protein 1 (Homo sapiens), sequence (Q5JTV8 whole entry, looked up): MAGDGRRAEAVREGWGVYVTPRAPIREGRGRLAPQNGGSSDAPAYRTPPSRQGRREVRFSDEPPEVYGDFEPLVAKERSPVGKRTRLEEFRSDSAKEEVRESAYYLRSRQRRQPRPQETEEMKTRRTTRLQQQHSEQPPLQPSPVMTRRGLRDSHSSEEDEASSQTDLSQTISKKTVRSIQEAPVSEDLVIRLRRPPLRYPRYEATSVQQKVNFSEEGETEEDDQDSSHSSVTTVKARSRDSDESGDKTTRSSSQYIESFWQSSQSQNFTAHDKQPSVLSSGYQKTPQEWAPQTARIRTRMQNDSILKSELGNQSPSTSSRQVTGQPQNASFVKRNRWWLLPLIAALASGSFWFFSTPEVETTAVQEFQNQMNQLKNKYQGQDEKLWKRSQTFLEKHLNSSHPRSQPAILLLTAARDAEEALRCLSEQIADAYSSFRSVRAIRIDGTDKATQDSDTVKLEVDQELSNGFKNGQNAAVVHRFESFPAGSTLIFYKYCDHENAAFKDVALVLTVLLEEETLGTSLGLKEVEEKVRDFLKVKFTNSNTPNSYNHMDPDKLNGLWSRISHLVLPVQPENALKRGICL
# [10] = molecular target: Alpha-bungarotoxin (Bungarus multicinctus) (UniProt P60615); experiment: compounds binding labelled alpha-BTX control protein – biochemical, small-molecule microarray, Alexa647 label, 635/667 nm fluorescence, artefact control for SMM control protein annotation, profiling panel (AID 1117); details: alpha-BTX-A647 binding fluorescence, higher = more signal
# Alpha-bungarotoxin (Bungarus multicinctus), sequence (P60615 whole entry, looked up): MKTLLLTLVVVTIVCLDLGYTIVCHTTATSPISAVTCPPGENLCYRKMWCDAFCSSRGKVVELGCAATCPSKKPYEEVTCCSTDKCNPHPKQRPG
Compound,composite z-score [1],z-score [2],composite z-score [3],composite z-score [4],composite z-score [5],composite z-score [6],composite z-score [7],composite z-score [8],composite z-score [9],composite z-score [10]
O=c1n(-c2ccccc2)c(=O)n2n1CC[C@@H]1C(=NOC[C@@H](O)COCc3ccco3)[C@H]3O[C@H]3[C@@H](O)[C@@H]12,0.334 and -1.78,0.273 and -3.95,0.549 and 0.474,-0.288 and -0.601,-1.31 and -0.958,-0.0659 and -0.0276,-0.367 and -0.0035,-0.261 and -0.0733,0.721 and 0.223,0.719 and 0.0807
C=CCN(Cc1ccccc1)C(=O)C1N(CCOCCO)C(=O)C2C(C(=O)O)C3C=CC21O3 (stereo not given),-0.445 and -0.308,0.0184 and -0.0316,-3 and -3.39,-0.711 and -0.795,0.473 and -0.0792,-0.228 and -0.208,-0.138 and -0.276,0.238 and -0.341,3.99 and -0.887,-2.86 and -1.73
C=CCN(C(=O)C1N(CCOCCO)C(=O)C2C(C(=O)O)C3C=CC21O3)c1ccc(OC)cc1 (stereo not given),-0.754 and -1.72,0.51 and -0.102,-2.03 and -2.77,-0.315 and -1.35,0.538 and -0.237,-0.2 and -0.214,-0.221 and -0.195,0.406 and 0.669,1.38 and -0.149,-1.18 and -2.65
CCC[C@@H]1C[C@@]1(CCC)[C@@H](NC(=O)c1ccc(-c2ccccc2)cc1)c1cccc(Cl)c1,-0.802 and 0.457,-2.13 and -2.05,-0.307 and -0.135,-1.57 and 0.535,-1.45 and 0.215,0.874 and 0.103,2.27 and -0.138,2.75 and 0.507,0.415 and 0.868,-0.899 and -0.0107
C=CCN(C(=O)C(c1cccs1)N(C(=O)/C=C\C(=O)O)c1ccc(CCO)cc1)C(C)(C)C (stereo not given),-1.51 and -0.35,-0.18 and 0.135,-3.2 and -3.93,0.295 and 0.0738,1.1 and 0.871,-0.148 and -0.27,-0.0035 and 0.568,1.1 and -0.0102,3.3 and 2.33,-0.263 and -1.06
CO[C@@H]1COC(=O)CC=C[C@H](C)COC(=O)[C@H](C)NC(=O)CC=C[C@H]1C,-0.103,-0.394,0.663,-0.76,-0.754,-0.13,0.178,-0.118,0.542,-0.711
C=C[C@@H](C)[C@H](O)c1ccc(O)c2ccccc12,-0.54 and -1.74,-0.857 and -0.0113,0.265 and -0.863,-1.27 and -1.29,-1.21 and -1.19,-0.224 and -0.283,-0.0035 and -0.0709,-0.157 and -0.299,-0.444 and -0.659,-0.286 and -0.508
C=CC[C@@H](O)c1ccc(O)c2ccccc12,0.837 and 1.21,-1.89 and -2.65,0.723 and 0.901,-1.52 and -0.403,-1.59 and -1.41,-0.101 and -0.0704,0.296 and -0.0553,-0.369 and -0.55,0.848 and 0.0091,2.05 and 1.17
C[N+](C)(C)CCCCNC(=O)[C@H]1C[C@H]2C(=O)N[C@@H](CCCC[N+](C)(C)C)C(=O)N2[C@H]1c1ccc(O)cc1,1.29 and 0.0427,-0.999 and 0.723,1.41 and 1.47,-0.0061 and -1.63,-0.426 and -1.34,-0.0685 and -0.0643,-0.0011 and -0.0709,0.0416 and -0.7,0.699 and 0.0645,0.0509 and -0.801
CCN1C(=O)[C@H]2[C@H]3[C@H](O)[C@H](O)CC(=NOC[C@@H](O)COCc4ccco4)[C@@H]3CC[C@H]2C1=O,-1.08 and -1.63,0.0085 and 1.42,1.32 and 0.764,-1.05 and -0.872,-1.72 and -1.74,-0.0721 and -0.232,-0.145 and -0.138,0.0326 and -0.0236,0.205 and -0.291,0.0851 and -0.421
CCOC(=O)NN=C1C[C@@H](O)[C@@H](O)[C@@H]2[C@@H]3C(=O)N(Cc4ccccc4)C(=O)[C@@H]3CC[C@@H]12,-0.337,-0.16,0.349,-0.546,-0.659,0.134,-0.2,-0.207,0.297,-0.168
C=CCN(CCCC)C(=O)C1N(CCOCCO)C(=O)C2C(C(=O)O)C3C=CC21O3 (stereo not given),-0.0707 and -0.913,0.367 and 0.91,-2.91 and -1.58,-0.794 and -0.296,-0.0435 and 0.108,-0.256 and -0.287,-0.138,-0.216 and -0.352,1.59 and -0.819,-1.59 and -0.552
C[N+](C)(C)CCCCCCNC(=O)[C@H]1C[C@H]2C(=O)N[C@@H](CCCC[N+](C)(C)C)C(=O)N2[C@H]1c1cccc(OCCO)c1,0.519 and 0.362,1.38 and 1.18,1.35 and 1.04,-0.742 and -0.31,-0.458 and 0.0972,-0.0981 and -0.0478,-0.291 and -0.167,-0.0855 and 0.304,0.953 and 0.544,0.433 and -0.3
C#CCCCON=C1C[C@@H](O)[C@@H](O)[C@@H]2[C@@H]3C(=O)N(C4CCCCC4)C(=O)[C@@H]3CC[C@H]12,0.774,-0.147,0.16,0.974,0.244,0.454,-0.0177,-0.134,0.104,2.51
CC(C)=NOCc1ccc(-c2cn([C@@H]3COC[C@H]3O)nn2)cc1,-0.0942,0.28,0.679,0.676,-0.358,-0.143,-0.17,-0.248,0.507,-0.175
COc1ccc(-c2ccc3c(n2)CCCN3CC(O)CN2CCCc3nc(-c4ccc(Br)cc4)ccc32)cc1 (stereo not given),0.363 and -0.763,-2.44 and -0.174,0.61 and 0.922,0.347 and 0.413,0.116 and -0.108,0.0994 and -0.006,0.896 and 0.233,0.202 and 0.309,0.498 and 0.282,2.04 and 1.76
C=CCN(C(=O)C1N(c2ccc(CCO)cc2)C(=O)C2C(C(=O)O)C3C=CC21O3)c1ccc(OC)cc1 (stereo not given),-0.178 and -3.84,0.174 and 0.383,-1.59 and -1.27,-0.394 and -0.181,-0.702 and 0.0188,-0.154 and -0.285,0.0899 and -0.239,-0.172 and 0.0343,-0.447 and 0.206,-0.102 and -0.62
